PubChem BioAssay
Active and inactive are the calls of the source.

Assays:
[1] = tested on: XIP peptide (Xip251-270) binding; assay: XIP fragment 251-270 binding compounds – biochemical, small-molecule microarray, fluorescence 635/667 nm, 0.1 µg/mL protein, primary screen (AID 1182); conditions: fluorescent protein binding, 635 nm, higher = more signal, called active from +8 up or from −8 down
XIP peptide (Xip251-270) = assay: compounds binding XIP fragment 251-270 – biochemical, small-molecule microarray, fluorescence 635/667 nm, 0.5 µg/mL protein, primary screen (AID 1183); conditions: fluorescence 635 nm, higher = more signal
[2] = blood-stage malaria parasite viability loss – strain 3D7, DAPI fluorescence, 100 nL, primary screen (AID 1184);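 also: parasites grown inside human red blood cells in medium with human serum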; conditions: P. falciparum 3D7 growth, 3 d, higher = more signal
[3] = target: Homeobox protein Hox-A13 (Mus musculus) (UniProt Q62424); assay: disruptors of Hoxa13 oligonucleotide interaction – biochemical, fluorescence polarization, labeled oligonucleotide, primary screen (AID 1185); conditions: Hoxa13:DNA binding, 15 min, higher = more signal, called active from +8 up or from −8 down
Sequence of Homeobox protein Hox-A13 (Mus musculus) (Q62424 whole entry, looked up): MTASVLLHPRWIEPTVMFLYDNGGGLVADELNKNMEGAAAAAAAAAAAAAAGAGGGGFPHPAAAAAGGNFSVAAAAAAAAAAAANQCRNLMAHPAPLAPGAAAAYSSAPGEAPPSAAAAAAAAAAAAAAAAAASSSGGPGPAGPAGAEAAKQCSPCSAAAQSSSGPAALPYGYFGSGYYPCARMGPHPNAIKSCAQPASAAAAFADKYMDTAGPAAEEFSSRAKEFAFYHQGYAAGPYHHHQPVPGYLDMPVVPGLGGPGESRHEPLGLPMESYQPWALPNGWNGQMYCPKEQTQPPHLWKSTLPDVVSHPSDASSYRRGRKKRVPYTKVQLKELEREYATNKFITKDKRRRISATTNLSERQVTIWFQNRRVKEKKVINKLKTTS

## COCC#Cc1ccc([C@@H]2N[C@H](C(=O)O)CC[C@H]2C)cc1
[1]
  composite z-score: -0.238 (inactive)
XIP peptide (Xip251-270)
  composite z-score: -0.52
[2]
  z-score: 0.383
[3]
  z-score: -1.46 (inactive)

## C[C@@H](c1ccccc1)N1C(=O)[C@H]2[C@H]3[C@H](O)[C@H](O)CC(=NOC[C@@H](O)COCc4ccco4)[C@H]3CC[C@H]2C1=O
[1]
  composite z-score: 0.15 (inactive)
XIP peptide (Xip251-270)
  composite z-score: 0.316
[2]
  z-score: -2.06
[3]
  z-score: -3.21 (inactive)

## CO[C@@H]1COC(=O)[C@@H]2CCCN2C(=O)[C@@H](C)COC(=O)CCC[C@H]1C
[1]
  composite z-score: -0.0308 (inactive)
XIP peptide (Xip251-270)
  composite z-score: 0.143
[2]
  z-score: 0.193
[3]
  z-score: 0.694 (inactive)

## C[C@H]1C=CCC(=O)OC[C@H](C)C(=O)N2CCC[C@H]2C(=O)OC1
[1]
  composite z-score: 0.23 (inactive)
XIP peptide (Xip251-270)
  composite z-score: 0.476
[2]
  z-score: 0.878
[3]
  z-score: -0.266 (inactive)

## C[C@@H]1CC[C@H]2C(=O)OC(Cc3ccccc3)CN2[C@H]1c1ccc(Br)cc1 (some centres not stated)
[1]
  composite z-score: -0.0207 (inactive)
XIP peptide (Xip251-270)
  composite z-score: 0.276
[2]
  z-score: 0.695
[3]
  z-score: -3.22 (inactive)

## C[C@@H]1CC[C@@H](C(=O)O)N[C@H]1c1cccc(N2CCOCC2)c1
[1]
  composite z-score: -0.315 (inactive)
XIP peptide (Xip251-270)
  composite z-score: -0.135
[2]
  z-score: 0.818
[3]
  z-score: 0.167 (inactive)

## CCN1C(=O)[C@H]2[C@H]3[C@H](O)[C@H](O)CC(=NO[C@@H]4O[C@H](COC(C)=O)[C@@H](OC(C)=O)[C@H](OC(C)=O)[C@H]4OC(C)=O)[C@@H]3CC[C@H]2C1=O
[1]
  composite z-score: 0.369 (inactive)
XIP peptide (Xip251-270)
  composite z-score: -0.191
[2]
  z-score: 1.87
[3]
  z-score: -1.75 (inactive)

## CC(=O)OC[C@H]1O[C@H](C#CCCc2ccccc2)C=C[C@@H]1OC(C)=O
[1]
  composite z-score: 0.22 (inactive)
XIP peptide (Xip251-270)
  composite z-score: 0.758
[2]
  z-score: 0.972
[3]
  z-score: -4.7 (inactive)
